Our source for the outcome, max response and Potency values is PubChem BioAssay (NCATS).

Assay in all cases: Cytotoxic Profiling of Annotated Libraries Using Quantitative High-Throughput Screening (AID 1296008); also: nearly all actives have a fitted effect of over 60% in size
Common to all, as to conditions: Five cell lines viability, CellTiter-Glo ATP luminescence, 48-72 h; max response: active compounds read low
(In ATP-based viability assays light output follows the ATP content of the culture.)

For one experiment, the system named is CRL-7250. Summed up: (§1)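 Cytotoxicity was measured as CellTiter-Glo ATP luminescence, read after 10 min at room temperature. Compound treatment of the cells lasted 48 or 72 hr at 37 degrees Celsius in a qHTS format.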
Another experiment has as its system HEK293. A digest of the protocol:
as §1

Another experiment concerns HaCat. A digest of the protocol: as §1
A further experiment relates to KB-3-1. A digest of the protocol: as §1
In the next experiment the test system is NIH3T3. Summed up: as §1

Molecules are shown by their SMILES. Inconclusive results are not listed. A number with no mark means an inactive call. The source made the active and inactive calls. Calls follow the shape of the dose curve; as a rule, active = well fitted inhibition curve with a large enough effect; inconclusive = small, poorly fitted or top-dose-only effect; inactive = flat fitted curve, though single readings scatter.
% is scaled to controls: 0 for no effect and ±100 for the full control effect; potency is read from the fitted curve at half-maximal effect.

For the molecule `C[C@@H]1O[C@@H](O[C@H]2[C@H](O)[C@@H](O)[C@H](OC[C@H]3O[C@@H](OC(=O)[C@]45CCC(C)(C)C[C@H]4C4=CCC6[C@@]7(C)C[C@@H](O)[C@H](O)[C@@](C)(CO)C7[C@H](O)C[C@@]6(C)[C@]4(C)CC5)[C@H](O)[C@@H](O)[C@@H]3O)O[C@@H]2CO)[C@H](O)[C@H](O)[C@H]1O` (stereo not given in full), the molecule was called inactive in the experiment on CRL-7250, in the experiment on HaCat and in the experiment with KB-3-1. Also, the max response in the experiment on HEK293 was -10.1%; in the experiment on NIH3T3 it was -2.14%.
As for `CC1(C)C2CC[C@@]34CC(CC[C@H]3[C@]2(C)CC[C@@H]1O[C@@H]1O[C@H](CO)[C@@H](O)[C@H](O)[C@H]1O)[C@](C)(O)C4` (stereo not given in full), the max response is -8.76% in the experiment with CRL-7250, 0.264% with HEK293 and 8.52% in the experiment on KB-3-1. Moreover, the result in the experiment with HaCat and in the experiment with NIH3T3 was inactive.
Turning to `CCC(=O)OCC(=O)[C@@]1(OC(=O)CC)[C@@H](C)C[C@H]2[C@@H]3CCC4=CC(=O)C=C[C@]4(C)[C@@]3(F)[C@@H](O)C[C@@]21C`, the max response in the experiment with CRL-7250 was -9.64%; with HEK293, -7.33%; with HaCat, -29.8%. For the same molecule, the call with KB-3-1 and in the experiment on NIH3T3 was inactive.
Turning to `CC1(C)O[C@H]2CC(=O)OC[C@@]23C1=C(O)C(=O)[C@]1(C)C3CC[C@@]2(C)[C@H](c3ccoc3)OC(=O)[C@H]3O[C@]321` (stereo not given in full), the molecule was called inactive in the experiment on CRL-7250, with HaCat, in the experiment on KB-3-1 and in the experiment on NIH3T3. Also, the max response in the experiment with HEK293 was 1.52%.
With `O=C1C[C@@]2(C(=O)N1)C(=O)N(Cc1ccc(Br)cc1F)C(=O)c1cccn12`, the max response with CRL-7250 was -0.124%; with HaCat, -21%; with KB-3-1 it was 1.61%; with NIH3T3, 1.31%. In the experiment on HEK293, the call was inactive.
On to `CN1CCCC1Cc1c[nH]c2ccc(CCS(=O)(=O)c3ccccc3)cc12` (stereo not given), for which the call in the experiment on CRL-7250, in the experiment with HaCat and in the experiment with NIH3T3 was inactive. Also, the max response in the experiment with HEK293 is -7.1%; in the experiment with KB-3-1, 7.71%.
`CCC(C)/C=C(C)/C=C/C1=CC2=CC(=O)C(C)(O)C(OC(C)=O)C2CO1` (stereo not given): the outcome with CRL-7250 and in the experiment on NIH3T3 was inactive. Moreover, the max response is -22.7% with HEK293, 4.74% with HaCat and -4.84% in the experiment with KB-3-1.
As to `CC(=O)Nc1cccc2c1c(Sc1ccc(Cl)cc1)c(C)n2CC(=O)O`, the max response with CRL-7250 was -5.82%; in the experiment with HEK293, 1.56%; in the experiment on HaCat it was -2.39%; in the experiment with KB-3-1 it was -3.16%. In addition, the molecule was called inactive with NIH3T3.
With `O=C(C1OC1/C=C/c1ccc2c(c1)OCO2)N1CCCCC1` (stereo not given), the max response in the experiment on CRL-7250 is 3.99%; in the experiment on HEK293, -7.74%; with KB-3-1, 5.97%; in the experiment with NIH3T3, -1.01%. Moreover, the molecule was called inactive with HaCat.
For the molecule `CC(=O)OC1CC(C(C)(C)O)OC2CCC3(C)OC4=C(C(=O)C=C5C(C)C(OC(C)=O)C6(C)C(C)OC546)C(O)C3C12C` (stereo not given), the result in the experiment on CRL-7250 and with HaCat was inactive. The figures for the max response in the experiment with HEK293, in the experiment on KB-3-1 and with NIH3T3 were -23.5%, 5.34% and 1.94%, respectively.
As for `CC[C@@H](Nc1c(Nc2cccc(C(=O)N(C)C)c2O)c(=O)c1=O)c1ccc(C)o1`, the molecule was classed as inactive with CRL-7250, in the experiment with KB-3-1 and in the experiment on NIH3T3. Further, the max response with HEK293 was 0.867%; in the experiment with HaCat it was -4.91%.
Regarding `CC(C)(O)/C=C/C(=O)[C@](C)(O)[C@H]1[C@H](O)C[C@@]2(C)[C@@H]3CC=C4[C@@H](C=C(O[C@@H]5O[C@H](CO)[C@@H](O)[C@H](O)[C@H]5O)C(=O)C4(C)C)[C@]3(C)C(=O)C[C@]12C`, the max response was -3.34% with CRL-7250, -7.75% in the experiment with HEK293, 0.874% in the experiment on KB-3-1 and 1.79% in the experiment with NIH3T3. The outcome in the experiment on HaCat was inactive.
Turning to `C=C[C@@](C)(CCC=C(C)C)O[C@@H]1O[C@H](CO[C@@H]2OC[C@H](O)[C@H](O)[C@H]2O)[C@@H](O)[C@H](O)[C@H]1O`, the molecule was classed as inactive in the experiment on CRL-7250, in the experiment with HEK293 and with KB-3-1. The values for the max response in the experiment with HaCat and in the experiment on NIH3T3 were 0.544% and 4.46%, respectively.
With `OC[C@@]1(O)CO[C@@H](OC[C@H]2O[C@@H](Oc3ccccc3)[C@H](O)[C@@H](O)[C@@H]2O)[C@@H]1O`, the molecule was classed as inactive in the experiment on CRL-7250, in the experiment with HaCat and with NIH3T3. Moreover, the results for the max response with HEK293 and with KB-3-1 were -6.8% and 0.107%, respectively.
With `CC1=CCC[C@@H]2[C@](CCc3ccoc3)(C(=O)O)[C@H](C)CC[C@@]12C`, the max response in the experiment with CRL-7250 is -2.77%; in the experiment on HEK293, -3.43%; with HaCat, -10.6%; in the experiment on KB-3-1 it was 8.82%. The call with NIH3T3 was inactive.
Consider `O=C(NC1Cc2ccccc2N(C[C@@H](O)CO)C1=O)c1cc2cc(Cl)sc2[nH]1` (stereo not given in full), for which the max response is -1.76% in the experiment with CRL-7250, -0.0172% in the experiment with HaCat and 3.62% with KB-3-1. For the same molecule, the Potency with HEK293 is 16.4 µM (active). In addition, the molecule was classed as inactive in the experiment on NIH3T3.
In the case of `C=C1C(OC(C)=O)CCC2(C)CC3(O)OC(=O)C(C)=C3CC12` (stereo not given), the molecule was called inactive with CRL-7250, in the experiment on KB-3-1 and with NIH3T3. Also, the max response in the experiment on HEK293 was -4.29%; in the experiment on HaCat it was -1.9%.
As to `CC1(O)CCC2C(C3C1CCC3(C)O)C2(C)C` (stereo not given), the max response in the experiment with CRL-7250 is 3.06%; in the experiment on HEK293, 0.939%; in the experiment on HaCat, 2.93%; in the experiment on KB-3-1 it was 7.36%. In addition, the molecule was called inactive in the experiment with NIH3T3.
Turning to `O=C(/C=C/c1ccccc1)OC[C@H]1O[C@@H](OC(=O)c2cc(O)c(O)c(O)c2)[C@H](O)[C@@H](O)[C@@H]1O`, the molecule was classed as inactive with CRL-7250 and with HaCat. For the same molecule, the max response in the experiment with HEK293 is 4.27%; in the experiment on KB-3-1, 6.66%; in the experiment with NIH3T3, 3.75%.
